Rows were chosen to be rich in hits. Some 2.4% of all compounds tested hit in one or more screens of this group.
POLI inh = qHTS for Inhibitors of Polymerase Iota; Pol iota fluorescent replication assay, 10 min; Potency, µM (series often up to 115 µM), inactives show top-dose activity, negative = inhibition, most hits filed as inhibitors; 390,000 compounds, 1% hits
Target sequence (Q9UNA4 whole entry, looked up): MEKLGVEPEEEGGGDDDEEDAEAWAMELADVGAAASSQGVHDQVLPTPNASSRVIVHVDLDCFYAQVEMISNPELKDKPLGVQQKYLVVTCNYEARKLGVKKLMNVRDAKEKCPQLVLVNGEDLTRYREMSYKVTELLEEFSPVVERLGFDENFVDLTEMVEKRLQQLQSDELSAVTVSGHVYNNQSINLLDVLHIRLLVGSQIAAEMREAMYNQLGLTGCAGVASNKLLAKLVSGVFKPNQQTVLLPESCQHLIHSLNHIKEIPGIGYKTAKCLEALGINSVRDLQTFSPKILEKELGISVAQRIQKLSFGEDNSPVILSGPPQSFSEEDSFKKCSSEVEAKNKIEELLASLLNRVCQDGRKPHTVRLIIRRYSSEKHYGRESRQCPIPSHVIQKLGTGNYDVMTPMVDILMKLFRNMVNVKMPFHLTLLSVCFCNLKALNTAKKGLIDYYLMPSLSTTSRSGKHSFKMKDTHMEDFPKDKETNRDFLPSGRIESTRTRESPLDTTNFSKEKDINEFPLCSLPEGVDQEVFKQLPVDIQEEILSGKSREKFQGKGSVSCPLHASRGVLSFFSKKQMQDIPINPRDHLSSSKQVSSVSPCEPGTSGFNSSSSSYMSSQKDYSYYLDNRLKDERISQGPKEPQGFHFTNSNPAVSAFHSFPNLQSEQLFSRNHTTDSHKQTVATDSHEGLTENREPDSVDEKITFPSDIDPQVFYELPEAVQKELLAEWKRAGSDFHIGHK
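Pol iota at 10 nM preincubated 15 min with compounds at room temperature; reaction started with fluorescent substrate, 50 nM final. Fluorescence read kinetically at 0 and 10 min; buffer-only wells as negative control.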
POLH inh = qHTS for Inhibitors of Polymerase Eta. DNA polymerase eta (Homo sapiens), Q9Y253. recombinant Pol eta, fluorescent DNA replication assay. Potency, µM (highest dose often 114 µM), for inactives: top-dose activity change, negative = inhibition, most hits filed as inhibitors. 390,000 compounds, 1.2% hits. AID 588591, 2011; note: % is set by controls: 0 for no effect and ±100 for the full control effect
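Fluorescent replication assay: 50 nM final substrate added after a 15 min room-temperature compound preincubation with 10 nM enzyme. Signal taken at 0 min and again at 10 min.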
APE1 inh-1 = qHTS Assay for Inhibitors of the Human Apurinic/apyrimidinic Endonuclease 1 (APE1) | DNA repair nuclease/redox regulator APEX1 (Homo sapiens), P27695 | recombinant APE1, TAMRA/BHQ-2 abasic DNA cleavage fluorescence | Potency, µM (doses to about 65.8 µM), for inactives: at the highest dose activity change, negative = inhibition, most hits filed as inhibitors | 350,000 compounds, 0.35% hits;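 note: plate controls were vehicle for no effect and reference inhibitor for full effect; nearly all actives have a fitted effect of over 55% in size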
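Quantitative HTS: incision of a TAMRA/BHQ-2 double-stranded substrate bearing a tetrahydrofuran abasic site by 0.75 nM APE1 raises fluorescence. Substrate 50 nM final, added after 15 min compound preincubation at room temperature; progress as third-minus-first kinetic read difference.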
Pol beta inh = qHTS Assay for Inhibitors of DNA Polymerase Beta; P06746; Pol beta primer extension/strand displacement, fluorescence kinetic; Potency, µM (doses to about 114 µM), inactives show top-dose activity change, negative = inhibition, usual class: inhibitors; 340,000 compounds, 1.3% hits; note: % is set by controls: 0 for no effect and ±100 for the full control effect
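10 nM enzyme + cpd, 15 min RT; start with substrate 50 nM final; read 0 min and after 10 min RT. Corrected, normalized data; 4-parameter Hill curve fit.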
POLK inh = qHTS for Inhibitors of Polymerase Kappa | DNA polymerase kappa (Homo sapiens), Q9UBT6 | purified Pol kappa, fluorescent DNA synthesis assay, 10 min | Potency, µM (series often up to 107 µM), for inactives: at the highest dose activity, negative = inhibition, most hits filed as inhibitors | 400,000 compounds, 0.53% hits; note: % is set by controls: 0 for no effect and ±100 for the full control effect
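Readout: fluorescence, taken kinetically at 0 and 10 min. Conditions: 10 nM Pol kappa, 15 min RT compound preincubation, 50 nM substrate final. Controls: enzyme-free buffer wells.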
GLS inhibitor = qHTS for Inhibitors of Glutaminase (GLS). Glutaminase kidney isoform, mitochondrial (Homo sapiens), O94925. GLS enzymatic activity, qHTS titration. Potency, µM (titrated, usually from 45.5 µM), for inactives: at the top dose activity change, negative = inhibition, actives largely listed as inhibitors. 410,000 compounds, 0.21% hits. AID 624170, 2012; note: % is set by controls: 0 for no effect and ±100 for the full control effect
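Compounds were pin-transferred onto hKGA, after which L-glutamine (1 mM solution) and a detection mix of glutamate oxidase, HRP and Amplex Red were added. Initial and 30 min RT fluorescence reads were collected.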
DNA dye displace = Counterscreen for APE1 Inhibitors: Fluorescent Dye Displacement Assay; 480 compounds, 7% hits; shares compounds with APE1 inh-1; AID 2564, 2010; DNA fluorescent dye displacement counterscreen, fluorescence; Potency, µM (top dose mostly 28.5 µM), without a hit: at the highest dose activity change, negative = inhibition, hits mostly inhibitors;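 note: loss of thiazole orange fluorescence as the dye is displaced from duplex DNA; 0% = ThO with dsDNA and no compound and -100% = ThO without dsDNA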
EndoIV counter = Counterscreen for APE1 Inhibitors: qHTS Assay for Inhibitors of Endonuclease IV. shares compounds with APE1 inh-1. E. coli Endo IV, fluorogenic AP-site DNA cleavage. Potency, µM (top dose mostly 27.1 µM), for inactives: top-dose activity change, negative = inhibition, most hits filed as inhibitors. 560 compounds, 4% hits;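 note: plate controls were uninhibited enzyme wells for no effect and no enzyme buffer wells for full effect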
APE1 inh-2 = Confirmation qHTS Assay for Inhibitors of the Human Apurinic/apyrimidinic Endonuclease 1 (APE1). shares compounds with APE1 inh-1. purified APE1, fluorogenic abasic-site DNA cleavage. Potency, µM (titrated, usually from 57.1 µM), for the others: at the top dose activity change, negative = inhibition, actives largely listed as inhibitors. 750 compounds, 44% hits; note: % is set by controls: 0 for no effect and ±100 for the full control effect; nearly all actives have a fitted effect of over 30% in size
APE1 FP inh = qHTS FP-Based Assay for Inhibitors of the Human Apurinic/apyrimidinic Endonuclease 1 (APE1); shares compounds with APE1 inh-1; APE1 binding to TAMRA-labelled double-stranded DNA, fluorescence polarization displacement; Potency, µM (doses to about 28.5 µM), without a hit: at the highest dose activity, negative = inhibition, usual class: inhibitors; 480 compounds, 7% hits; note: % is set by controls: 0 for no effect and ±100 for the full control effect
Numbers without * were called inactive; ? = inconclusive; nt = no result given; ! = not active in a repeat; [ ] = another dose, or the depositor's remark. Calls come from the whole dose curve; as a rule, active = well fitted curve in the direction sought with a large enough effect; inconclusive = small, poorly fitted or top-dose-only effect, or another doubt; inactive = no such curve, though single readings can be large; an effect the other way counts as inactive or inconclusive. Potency is the fitted concentration of half-maximal effect.

SMILES	POLI inh	POLH inh	APE1 inh-1	Pol beta inh	POLK inh	GLS inhibitor	DNA dye displace	EndoIV counter	APE1 inh-2	APE1 FP inh
CCN(CC)C(=O)CN(C#N)c1nc(Cl)nc(N(C)C)n1	4%	0%	0%	-15%	-14%	-1%	nt	nt	nt	nt
CC(=O)Nc1n[nH]c(=S)s1	-18%	?	nt	nt	-15%	?	nt	nt	nt	nt
O=[N+]([O-])c1cc(/C=N\Nc2nccs2)ccc1O	nt	nt	7.1µM*	4µM*	nt	nt	10µM*	16%	1.6µM*	8.9µM*
Cc1cc[n+](-c2[nH]c(=O)sc2/C=N/N=C(\[O-])c2ccncc2)cc1C	1%	0%	-38%	4%	-5%	2%	nt	nt	nt	nt
COC/C=C/C1=CC2=CC(=O)C(C)(OC(=O)c3ccco3)C(=O)C2=CO1 (stereo unspecified)	nt	nt	20µM*	28µM*	nt	nt	?	?	?	13µM*
Cc1cc([N+](=O)[O-])cc2c1NCC1CC=CC21 (stereo unspecified)	4%	-18%	-3%	4%	-4%	4%	nt	nt	nt	nt
O=C(O)C1=CC(=C(c2ccc(O)c(C(=O)O)c2)c2ccc(O)c(C(=O)O)c2)C=CC1=O	0.05µM*!	0.13µM*	0.0067µM*	0.022µM*	0.63µM*!	nt	nt	2.2µM*	0.056µM*	nt
COc1ccc(NS(=O)(=O)c2ccc(O)c(C(=O)OCC(=O)NC(C)C3CC4CCC3C4)c2)cc1 (stereo unspecified)	20%	6%	22µM*	?	-14%	10%	?	-6%	?	?
Cc1ccc(C(=O)Nc2nc3nc(-c4ccccc4)cc(=O)n3[nH]2)cc1	-2%	79µM*	-1%	12%	7%	-2%	nt	nt	?	nt
O=S(=O)(NCC1CCN(S(=O)(=O)c2ccccc2)CC1)c1ccccc1	33%	-11%	-2%	-21%	-10%	5%	nt	nt	nt	nt
Cc1ccc2nc(NC(=O)CCCC(=O)O)sc2c1	?	19%	?	?	-14%	-2%	-5%	4%	?	-27%
COc1ccc(OC)c(-c2csc(N(Cc3ccco3)C(=O)c3ccco3)n2)c1	12%	-5%	?	20%	-2%	0%	-11%	?	?	-3%
Cc1ccc(OCC(=O)OCC(=O)N2c3ccccc3CC2C)cc1C (stereo unspecified)	?	-15%	16%	nt	-18%	10%	nt	nt	nt	nt

From PubChem
